PubChem BioAssay AID504326 (The Scripps Research Institute Molecular Screening Center, 2011)
Hit rate of the full screen: of about 340,000 compounds, about 990 (0.29%) were called active. For the sample, actives were picked, then their nearest neighbours and some compounds at random. A number with no mark means an inactive call. No stated cut-off is given here; in the data, active means activation above about 18%; inactive means the rest.

Molecular target: Mu-type opioid receptor (Homo sapiens) + Delta-type opioid receptor (Homo sapiens) (UniProt P35372+P41143)
Test: inducers of mu-delta opioid receptor heterodimers – cell-based, luminescence, primary screen (AID 504326);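 further: 0% = vehicle-treated cells and 100% = reference agonist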
Conditions: cells, OPRM1-OPRD1 heterodimerization, at 9.3 µM, active compounds read high

Sequence of Mu-type opioid receptor (Homo sapiens) + Delta-type opioid receptor (Homo sapiens) (P35372 whole entry, looked up): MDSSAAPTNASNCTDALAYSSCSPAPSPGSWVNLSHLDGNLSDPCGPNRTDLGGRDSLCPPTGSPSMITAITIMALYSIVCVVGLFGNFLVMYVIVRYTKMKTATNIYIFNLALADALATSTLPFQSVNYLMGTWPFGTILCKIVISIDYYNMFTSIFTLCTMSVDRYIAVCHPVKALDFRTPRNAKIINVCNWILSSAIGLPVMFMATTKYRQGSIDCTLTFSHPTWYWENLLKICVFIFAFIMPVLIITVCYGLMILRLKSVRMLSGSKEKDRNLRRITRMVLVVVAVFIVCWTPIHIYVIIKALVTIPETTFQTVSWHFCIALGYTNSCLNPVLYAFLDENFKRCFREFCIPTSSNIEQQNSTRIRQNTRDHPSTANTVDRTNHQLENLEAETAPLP
Sequence of Mu-type opioid receptor (Homo sapiens) + Delta-type opioid receptor (Homo sapiens) (P41143 whole entry, looked up): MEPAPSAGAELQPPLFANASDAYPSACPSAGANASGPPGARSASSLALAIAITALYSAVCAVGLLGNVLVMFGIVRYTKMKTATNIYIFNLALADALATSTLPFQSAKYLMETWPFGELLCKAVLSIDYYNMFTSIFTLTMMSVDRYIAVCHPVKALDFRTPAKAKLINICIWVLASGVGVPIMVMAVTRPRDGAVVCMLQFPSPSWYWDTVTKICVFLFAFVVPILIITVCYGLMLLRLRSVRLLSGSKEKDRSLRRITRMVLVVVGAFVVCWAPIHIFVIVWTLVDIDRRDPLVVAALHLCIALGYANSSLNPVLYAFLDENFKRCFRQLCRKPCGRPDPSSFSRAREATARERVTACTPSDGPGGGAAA

SMILES | activation
O=C(COc1ccc2ccc(=O)oc2c1)NCC(O)c1ccccc1 (configuration not stated) | -1.9%
CNC(=O)c1[nH]cnc1C(=O)N[C@@H](CC(C)C)C(=O)OC(C)(C)C | 0.92%
O=C(NC1CCC(O)CC1)c1ccc(S(=O)(=O)NCc2ccco2)cc1 (configuration not stated) | -2.16%
COc1cccc(/C=N/Nc2cc(C)nc(-c3ccccc3O)n2)c1O | 35.6% (active)
CCNS(=O)(=O)c1ccc(NC(=O)Nc2cccc(OC)c2)cc1 | 62.3% (active)
CS(=O)(=O)N(C(=O)NC(=O)NC1CCS(=O)(=O)C1)C1CCCCC1 (configuration not stated) | 1.27%
Clc1ccc(C2[C@H]3CN(CC4CCCCC4)[C@H](c4ccccc4)C34CC2(c2cccnc2)C4)cn1 (some centres not stated) | -1.67%
CN(C)C(CNC(=O)c1cc2ccccc2o1)c1ccccc1 (configuration not stated) | 197% (active)
CCn1nnnc1SCC(=O)Nc1ccc(N(C)C)cc1 | -1.37%
COc1ccccc1C(=O)COC(=O)COc1ccc(C#N)cc1 | -3.44%
CC1CN(CCCOc2ccccc2-c2ccccc2)CC(C)O1 (configuration not stated) | 4.64%
O=C(CCl)N(Cc1cccc([N+](=O)[O-])c1)c1cccc(Cl)c1 | 31.3% (active)
CC1(C)C(C=C(Cl)Cl)C1C(=O)N(Cc1ccc(Cl)cc1)C1CCS(=O)(=O)C1 (configuration not stated) | 0.69%
O=C1CC[C@H](O)CCN1[C@H](CSc1ccc(Br)cc1)Cc1ccccc1 | -1.02%
CCCCN(C(=O)COc1ccc(NC(C)=O)cc1)C1CCS(=O)(=O)C1 (configuration not stated) | -1.71%
COCCN(CCOC)S(=O)(=O)c1ccc(/C(O)=C(\C#N)c2nc3ccccc3[nH]2)cc1 | -0.63%
Cc1ccc(S(=O)(=O)N(Cc2cccc([N+](=O)[O-])c2)C(=O)N2CCN(C)CC2)cc1 | 2.18%
C=CCOc1c2ccc(C(=O)N(CC)c3ccc(OC)cc3)cc2nn1C | 0.36%
COc1cccc(NC(C)=[N+](C)CCNS(=O)(=O)c2ccc(Cl)cc2)c1 | -2.81%
Cc1cccc(OCC(=O)Nc2ccccc2F)c1 | -3.72%
CCOc1ccc(-c2c(C)n([O-])c3c([n+]2=O)CCCC3)cc1 | -0.63%
CC(NC(=O)Nc1ccccc1)C(c1cccs1)N1CCN(c2ccccc2)CC1 (configuration not stated) | -1.69%

SMILES | activation
COc1ccc(NC(=O)CN2C(=O)COc3ccc(S(=O)(=O)N4CCOCC4)cc32)c(OC)c1 | -1.21%
Cc1ccc(OCCCC(=O)Nc2ccc(S(=O)(=O)Nc3cc(C)nc(C)n3)cc2)cc1 | 0.21%
CCCOc1ccc(C(=O)C(CCC(CNCC)C(=O)c2ccc(OCCC)cc2)CNCC)cc1 (configuration not stated) | 11.1%
COc1ccc(CNC(=O)c2cc(C(=O)C3CC3)c[nH]2)cc1 | -1.28%
Cc1ccc(-n2c(SCC(=O)NCCC3=CCCCC3)nc3n[nH]c(C)c3c2=N)cc1Cl | 27.3% (active)
CC(NC(=O)c1ccccc1)C(=O)Nc1ccccc1 (configuration not stated) | -3.96%
CCN(CC)P(=O)(Nc1ccc(SC(F)F)cc1)c1ccc(N(C)C)cc1NC(=O)c1ccco1 (configuration not stated) | -0.5%
CN(C)C(CNC(=O)c1ccc(S(=O)(=O)NCc2ccco2)cc1)c1ccccc1 (configuration not stated) | 20.7% (active)
CC(NC(=O)C(C)(C)C)C(c1cccs1)N1CCN(Cc2ccccc2)CC1 (configuration not stated) | -1.34%
CCN1C(=NCCc2cccnc2)N[C@@H](c2ccccc2)C(C(=O)OC)=C1C | 0.22%
Cc1cc(C)c(S(=O)(=O)N2C=CC(C(F)(F)F)=NCC2)c(C)c1 | 0.24%
COc1ccc(-n2nnnc2CNC(=O)c2ccc3ccccc3c2)cc1 | -0.36%
O=C(NCc1cn2ccsc2n1)Nc1cccc(Cl)c1 | -4.06%
Cc1cc2c(cc1C)N(Cc1ccccc1)C1=NCCCN12 | -3.79%
CCOC(=O)N1CCN(c2c(NCCN3CCN(c4ccccc4F)CC3)c(=O)c2=O)CC1 | -1.83%
COc1ccc(C(=O)Nc2cc(C)ccc2NC(=O)COc2ccccc2)cc1 | 0.51%
CCOc1cc(S(=O)(=O)NC2CC(C)(C)NC(C)(C)C2)ccc1F | -2.58%
Cc1ccc(NC(=O)COc2ccc(/C=C3/NC(=O)NC3=O)cc2)cc1 | 2.37%
CCOC(=O)c1c(C)[nH]c2c1-c1ccccc1C(=O)C2=O | 22.6% (active)
O=C(CC(=O)N/N=C\c1cccc(Cl)c1Cl)NCc1ccccc1 | 1.01%
COc1ccc(CCNC(=O)C(Sc2ccccn2)c2ccccc2)cc1OC (configuration not stated) | -2.64%
COc1cccc(/C=N/Nc2ccc(S(=O)(=O)Nc3ccccc3C(=O)O)cc2[N+](=O)[O-])c1O | -1.24%

SMILES | activation
O=C(NC1=CC(=O)c2ccccc2C1=O)c1ccccc1 | 20% (active)
CCN(CC)C(=O)CC1(c2ccccc2OC)CCOC(C(C)C)C1 (configuration not stated) | -2.63%
COc1ccc(N2C(=O)c3ccccc3NC2c2ccc(OC)c(CN3CCOCC3)c2)cc1 (configuration not stated) | -3.57%
CCSC1=C(C#N)C(=O)n2c1cc1c2CCCC1 | -1.61%
O=C(NCCc1ccc2c(c1)OCCO2)c1cc2ccccc2o1 | -0.68%
C=C(C)COc1ccc(-c2ncncc2-c2ccc(OC)cc2)c(O)c1 | 0.28%
CCOC(=O)C1=C(O)/C(=C/c2ccc(OCC(=O)Nc3ccc(C)cc3)cc2)N=C1C | 40.8% (active)
CN(CC(=O)NCCc1ccccc1)S(=O)(=O)c1cnc[nH]1 | -1.45%
FC(F)(F)c1ccc2nnc(-c3c(Cl)cccc3Cl)n2c1 | -0.01%
O=C1C=C(NS(=O)(=O)c2ccccc2)C(=O)c2ccccc21 | 1.48%
C#CC(CCN1CCCCC1)(OC)c1ccccc1 (configuration not stated) | -1.1%
CCOc1ccccc1-c1nc(CN2CCC(C(=O)N3CCOCC3)CC2)c(C)o1 | -0.49%
CN(CC(=O)Nc1ccc(Cl)cc1)C(=O)c1ccc(COc2ccccc2)cc1 | 22.2% (active)
COc1cc(/C=N/NC(=O)c2ccoc2C)ccc1OCCN1CCCCC1 | -0.79%
Cc1ccn(C(CC(=O)c2ccc(Br)cc2)C(=O)O)n1 (configuration not stated) | -1.91%
Cc1ccc(CCN2CC(C(=O)NCCc3ccccc3)CC2=O)cc1 (configuration not stated) | -2.88%
CC(=O)N1CCN(C(=O)C2(NC(=O)Nc3ccc(C)cc3)CCCCC2)CC1 | -2.72%
C[C@H]1CC[C@]2(O[C@@H](CCO)C[C@@H](O)[C@@H]2O)O1 | 3.63%
O=C(CSc1nnc(CN2CCCC2)n1-c1ccc(F)cc1)c1ccc2c(c1)OCO2 | -2.96%
CCc1ccc(N(CC(=O)NCc2cccnc2)S(=O)(=O)c2ccccc2)cc1 | -1.13%
O=C(Nc1ccc(OC(F)(F)F)cc1)c1ccc2c(c1)no[n+]2[O-] | 22% (active)
CCNC(=O)CN(c1ccc(C)cc1)S(=O)(=O)c1ccc(SC)cc1 | -4.37%

SMILES | activation
COC(=O)CCCC1=CC2=C(c3ccccc3)C(=O)C(C)(OC(=O)C3CCCC3)C(=O)C2=CN1c1ccc(OC)cc1 (configuration not stated) | -1.53%
CCS(=O)(=O)c1ccc(O)c(NC(=O)COc2ccc(Cl)cc2)c1 | -5.16%
COc1ccc(OC)c(CN2CCN(C(=O)CNC(=O)c3cc(C)cc(C)c3)CC2)c1 | -5.2%
CSc1n[nH]c(=S)n1N | -1.24%
CC(=O)NC(NC(=S)Nc1c(C)n(C)n(-c2ccccc2)c1=O)C(Cl)(Cl)Cl (configuration not stated) | -0.74%
Cc1cc(C)cc(C(=O)N(CCc2ccccc2)C2=CC3CCC(C2)N3C)c1 (configuration not stated) | 104% (active)
CCCC1(C(=O)OC)NC(c2ccco2)C2C(=O)N(C)C(=O)C21 (configuration not stated) | -1.73%
Nc1ccc(C(=O)Nc2ccccc2N)cc1 | 2.04%
COc1ccc(SC[C@H](Cc2ccccc2)N2CCN(CCc3ccccc3)CCC2=O)cc1 | 26.4% (active)
CC(OC(=O)c1ccc([N+](=O)[O-])cc1)C(=O)NCC1CCCCC1 (configuration not stated) | 0.26%
Cc1ccc(C2C(C#N)C(C#N)N3CCCN23)cc1 (configuration not stated) | 0.61%
COc1ccc(C2Nc3ccccc3C(=O)N2c2ccc(F)cc2)cc1Cn1nnc2ccccc21 (configuration not stated) | 29.4% (active)
CC(C)CC(=O)N=C1SC2CS(=O)(=O)CC2N1CCc1ccccc1 (configuration not stated) | -2.17%
CCOc1ccc(OCC)c(-c2c(=O)n(OCc3ccc(Cl)cc3)c3ccccc3[n+]2[O-])c1 | -0.14%
COc1ccccc1CNC(=O)c1ccc(Cl)c(S(=O)(=O)N2CCCC2)c1 | -1.63%
CC(c1cccnc1)N(CCN(C)C)C(=O)Nc1ccc(Cl)c(Cl)c1 (configuration not stated) | 35.5% (active)
Cc1ccc2cccc(O)c2[n+]1[O-] | 4.35%
CC(C)NS(=O)(=O)c1ccc(NC(=O)C2CCCCC2)cc1 | -1.18%
O=C(c1cccc([N+](=O)[O-])c1)N1CCN(Cc2ccccc2)CC1 | -2.62%
Cc1ccc(Nc2ccccc2N)cc1 | 21.4% (active)
Clc1ccc(-c2cc(-c3ccccn3)on2)c(Cl)c1 | -0.72%
